# The panel holds about 83,000 compounds, 20% with a hit somewhere; the sample as a whole holds those more often.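 In brief: 96-well plates, 48 h treatment, single concentration, percent growth endpoint.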 A number with no mark means an inactive call. Active and inactive are the calls of the source. How the source made its calls: active means growth percent below 10; inactive means the rest.
# System: K-562 leukemia
# Test: NCI-60 one-dose screen, 48 h (100 = growth as untreated, 0 = no growth, -100 = all killed)
# Conditions: 10 µM unless noted
row,SMILES,growth
1,O=C(CN1CCCCC1)Nc1nc(-c2cc3ccccc3oc2=O)cs1,90.9%
2,Oc1ccc(Cl)cc1/C=N\NC(=S)N/N=C/c1cc(Cl)ccc1O,22.1%
3,COC12C=C/C(=C(/C(=O)OCc3ccncn3)C(=O)CCCCCCCCC3(OC)C=C/C(=C(/C(=O)OCc4ccncn4)C(=O)CCCCCCCC1)O3)O2,-5.58% (active)
4,COc1ccc2c(c1)N(CCO)C1=C(C(=O)OC1)C2c1cccc(F)c1 (centres undefined),9.63% (active)
5,CC(=O)Oc1ccc(/C(=C(\C)c2ccc(Cl)cc2)c2ccc(OCCN3CCCCC3)cc2)cc1,-47% (active)
6,O=C(N(c1ccccc1)c1ccccc1)n1cc(I)c2nc(Cl)nc(Cl)c21,20.8%
7,N#Cc1nc(-c2ccccc2)oc1S(=O)(=O)N1CCN(c2ccccc2)CC1,34.9%
8,Cc1ccc(NC(=O)c2sc3nc(C)c(Br)c(C)c3c2N)cc1,95.5%
9,O=C(CN1C(=O)S/C(=C\C(Cl)=C\c2ccccc2)C1=O)NCCc1ccc(O)cc1,10.1%
10,O=C(/C=C/c1cn(-c2ccccc2)nc1-c1ccc(Cl)cc1)c1ccc(F)cc1,57.7%
11,CCOC(=O)c1c(NC(=O)c2cccc(C(F)(F)F)c2)sc2c(CN(C)C)c(O)ccc12,2.41% (active)
12,N#Cc1c(-c2ccccc2)cc(-c2ccc(Nc3nc(Nc4ccc(Cl)cc4)nc(Nc4ccc(Cl)cc4)n3)cc2)nc1N,32.6%
13,O=C(/C=C/c1cccs1)Nc1ncc(Cc2ccccc2F)s1,24%
14,O=S(=O)(Nc1cc(Cl)ccc1Cl)c1ccc(-c2cnc(C3CC3)o2)cc1,12%
